An excerpt weighted towards active compounds, which were near 2.1% of everything screened.
APP transl inh – APP translation inhibition | SH-SY5Y APP 5'UTR-luciferase reporter, luminescence | inhibition, % at 2 µM | 0.82% of 190,000 active;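 active means inhibition above a set limit, derived from the sample mean plus 3 SD, cut at about 45% in these data; inconclusive means one replicate passes the limit while the other fails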
Ba/F3 V617F tox – reduce viability of Ba/F3 cells dependent on JAK2V617F | Ba/F3 EpoR-JAK2V617F viability, ATP luminescence | inhibition, % at 5.6 µM | 1.1% of 220,000 active | AID 1446;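 active means inhibition above the campaign mean plus 3 SD over all tested compounds, cut at about 24% in these data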;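 further: cytokine-independent growth of Ba/F3 cells driven by EpoR plus mutant JAK2; 0% = DMSO-treated cells and 100% = JAK inhibitor I control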
BaF3 parental – reduces parental Ba/F3 cell viability, JAK2V617F counter-screen; 1.1% of 220,000 active; CellTiter-Glo ATP luminescence; AID 1486; inhibition, % at 5.6 µM;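 active means inhibition above a per-campaign cutoff, the mean inhibition of all tested compounds plus 3 SD, cut at about 27% in these data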;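 further: 0% = DMSO wells and 100% = JAK Inhibitor I control wells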
KLF5 inh – kruppel-like factor 5 inhibition. DLD-1 KLF5 promoter-luciferase reporter, luminescence. inhibition, % at 5 µM. 0.23% of 290,000 active. AID 1700;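 active means inhibition above a per-plate limit of that plate's mean compound inhibition plus 3 SD, cut at about 60% in these data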;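 further: 0% = DMSO wells and 100% = LY294002 at 200 µM; higher means less KLF5 promoter-driven luciferase light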
aSyn 5UTR inh – 5' untranslated region of α-synuclein, MLPCN primary screen; alpha-synuclein 5'UTR reporter, inhibitor activity; 0.82% of 300,000 active; AID 1813; inhibition, % (tested at 7.5 µM); in the data active means inhibition above about 60%; inconclusive means no clear call, values can overlap the other calls;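 further: H4 neuroglioblastoma cells stably carrying SNCA 5'UTR luciferase fusion; 0% = DMSO wells and 100% = positive control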
IEC-6 tox-1 – kills IEC-6 intestinal cells in KLF5 counter-screen; IEC-6 cytotoxicity, luminescence viability; AID 1825; inhibition, % at 5 µM; 0.78% of 290,000 active;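 further: 0% = plate median of test compound wells and 100% = cytotoxic reference compound wells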
BaF3 tox 2 – counter-screen for JAK2V617F inhibitors: parental Ba/F3 viability inhibitors; shares compounds with Ba/F3 V617F tox; CellTiter-Glo luminescence; cells kept alive by added IL-3; inhibition, % at 5.6 µM; 31% of 580 active; AID 1520;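 active means cell growth inhibition above the hit limit set in the earlier mutant JAK2 cell screen, cut at about 27% in these data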;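 further: plate controls were DMSO-treated cells for no effect and JAK Inhibitor I control wells for full effect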
JAK2V617F conf – Ba/F3 EpoR-JAK2V617F viability loss, confirmation; shares compounds with Ba/F3 V617F tox; CellTiter-Glo luminescence; inhibition, % at 5.6 µM; 66% of 580 active;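 active means mean inhibition above the hit cutoff derived in the earlier primary screen, cut at about 25% in these data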;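 further: 0% = DMSO-treated cells and 100% = JAK inhibitor I control wells; higher means lower luminescence from reduced cell ATP and viability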
KLF5 inh confirm – confirmation of KLF5 inhibitors. shares compounds with KLF5 inh. DLD-1 KLF5 promoter firefly luciferase reporter, luminescence. inhibition, % at 4 µM. 79% of 610 active. AID 1834;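 active means inhibition above a set limit taken from the earlier primary screen, cut at about 63% in these data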;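 further: 0% = DMSO wells and 100% = LY294002 at 200 µM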
IEC-6 tox-2 – counter-screen for KLF5 inhibitors: cytotoxicity in rat IEC-6 cells; shares compounds with KLF5 inh; IEC-6 rat intestinal cells, viability luminescence; inhibition, % at 4 µM; 56% of 610 active; in the data active means inhibition above about 23%;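 further: cells exposed to compounds for 48 hours before viability read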
IEC-6 cytotox cf – IEC-6 cytotoxicity, confirmation assay; AID 1907; IEC-6 rat intestinal epithelial viability, luminescence; shares compounds with IEC-6 tox-1; inhibition, % at 5 µM; 63% of 1,900 active;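 further: 0% = vehicle and 100% = reference cytotoxic drug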
Numbers without * were called inactive; ? = inconclusive; nt = no result shown. Unless noted, no stated cut-off is given here; in the data, active means inhibition above about 22%; inactive means the rest.

SMILES	APP transl inh	Ba/F3 V617F tox	BaF3 parental	KLF5 inh	aSyn 5UTR inh	IEC-6 tox-1	KLF5 inh confirm	IEC-6 tox-2	others
COc1ccc(N2C(=O)c3ccccc3NC2c2ccccc2O)cc1 (centres undefined)	nt	nt	nt	-102.1	-46.7	7.4	nt	nt
COc1cccc(C2(O)CCN(C(=O)c3cccs3)CC2)c1	6.0	54.7*	-0.1	-26.2	20.2	-3.6	nt	nt	BaF3 tox 2=-0.9;JAK2V617F conf=-2.2
CC(=O)/C(C#N)=C1\NC(=O)C(Cc2cc(Cl)ccc2Cl)S1 (centres undefined)	nt	-1.9	4.7	23.9	-1.8	73.7*	nt	nt	IEC-6 cytotox cf=46.7*
CCOc1ccc(Nc2cc(C)nc(-n3nc(C)cc3C)n2)cc1	95.9*	77.3*	81.2*	81.5*	62.9*	84.5*	81.1*	55.8*	IEC-6 cytotox cf=52.1*
O=C(Nc1ccc(N2CCN(Cc3ccccc3F)CC2)cc1)c1ccc([N+](=O)[O-])o1	nt	nt	nt	18.8	104.7*	71.8*	nt	nt	IEC-6 cytotox cf=32.5*
O=C(Nc1nc(=O)c2ccccc2s1)c1ccccc1	-65.6	29.0*	15.1	0.1	-156.6	0.9	nt	nt	BaF3 tox 2=-2.5;JAK2V617F conf=-11.6
CCc1nc2ccc(C(=O)NCc3ccco3)cc2nc1CC	-5.0	2.9	2.1	-13.6	-0.1	7.7	nt	nt
O=C1CCCN1c1ccc(S(=O)(=O)Nc2ccc3c(c2)OCCO3)cc1	38.9	82.2*	72.7*	77.7*	-0.8	78.6*	70.3*	40.9*	IEC-6 cytotox cf=49.9*
Cc1ccc(N(CC(=O)NC(C)C)C(=O)CCC(=O)Nc2nccs2)cc1C	nt	nt	nt	-15.9	2.7	-4.0	nt	nt
CN(c1ccccc1)S(=O)(=O)c1ccc(NC(=O)c2ccccc2)cc1	-9.5	-4.9	1.3	7.6	-31.6	1.5	nt	nt
CCN1CCN(c2ccc(NC(=O)c3ccc(Br)o3)cc2)CC1	nt	nt	nt	-93.3	-91.2	-3.4	nt	nt
COc1ccccc1C(=O)NC(=O)COC(=O)c1ccc([N+](=O)[O-])cc1	nt	nt	nt	nt	-6.9	nt	nt	nt
CN(C)S(=O)(=O)c1cccc(NC(=S)N/N=C/c2cc(Br)ccc2O)c1	nt	59.1*	26.3	64.3*	69.4*	-2.2	76.9*	22.8*	BaF3 tox 2=95.5*;JAK2V617F conf=84.5*
O=C(CCl)NCc1cc(-c2ccc(Cl)cc2)no1	-2.6	23.6*	11.2	3.1	-65.3	23.9*	nt	nt	BaF3 tox 2=11.7;JAK2V617F conf=75.4*;IEC-6 cytotox cf=31.1*
C/C(=N\N=C(N)N)c1cc(Cl)ccc1Cl	-26.0	44.3*	7.7	-3.0	64.7*	31.1*	nt	nt	BaF3 tox 2=-4.4;JAK2V617F conf=22.7;IEC-6 cytotox cf=7.1
COC(=O)CCC(=O)NC(=S)Nc1ccc(S(=O)(=O)Nc2cc(OC)nc(OC)n2)cc1	-8.3	0.0	4.7	-10.3	-35.3	-0.3	nt	nt
CC(C)c1ccc(OCc2ccc(C(=O)N3CCCC3)o2)cc1	nt	nt	nt	-148.7	-144.1	0.3	nt	nt
COc1ccc(OCCCC(=O)Nc2cccc(C(C)=O)c2)cc1	7.1	73.0*	-0.6	-20.3	2.3	89.1*	nt	nt	BaF3 tox 2=-6.0;JAK2V617F conf=-4.0;IEC-6 cytotox cf=-9.6
Cc1ccc(C23CC4CC(CC(C(=O)N5CCN(C)CC5)(C4)C2)C3)cc1	nt	-0.3	-2.1	-24.2	-0.6	-6.7	nt	nt
COc1ccc(CCC(=O)NC2CCCc3ccccc32)cc1OC (centres undefined)	nt	nt	nt	0.5	-0.7	-3.0	nt	nt
COc1ccc(CCNC(=O)CCC(=O)Nc2ccccc2[N+](=O)[O-])cc1OC	nt	nt	nt	-26.5	-0.5	-1.5	nt	nt
O=C(O)c1ccccc1N/N=C/c1cc(Br)cc(Br)c1O	nt	1.8	-3.4	-52.8	-110.9	-1.0	nt	nt
O=S(=O)(c1cccs1)N1CCN(c2ccc(O)cc2)CC1	nt	65.5*	-1.9	-7.1	18.6	24.3*	nt	nt	BaF3 tox 2=6.4;JAK2V617F conf=60.1*;IEC-6 cytotox cf=5.8
CCc1ccc2nc(N(CCN(C)C)C(=O)c3ccc4ncsc4c3)sc2c1	nt	nt	nt	-132.8	-113.7	3.3	nt	nt
COc1ccc(-c2[nH]ncc2CN2CCC(O)(c3ccc(Cl)cc3)CC2)cc1	nt	41.5*	10.6	-6.5	87.4*	34.3*	nt	nt	BaF3 tox 2=34.2*;JAK2V617F conf=40.7*;IEC-6 cytotox cf=23.4*
SMILES	APP transl inh	Ba/F3 V617F tox	BaF3 parental	KLF5 inh	aSyn 5UTR inh	IEC-6 tox-1	KLF5 inh confirm	IEC-6 tox-2	others
CC1CCCC(CC(=O)O)(CC(=O)O)C1 (centres undefined)	nt	3.4	2.6	-21.4	-2.0	1.8	nt	nt
CCOc1ccc(C2NC(=O)CCC2[N+](=O)[O-])cc1 (centres undefined)	nt	nt	nt	-18.4	-1.0	-1.6	nt	nt
O=S(=O)(CCSc1nc2ccccc2o1)c1nc2ccccc2s1	12.7	82.9*	25.6	13.0	-28.1	0.4	nt	nt	BaF3 tox 2=29.3*;JAK2V617F conf=98.8*
OC1(c2ccc(Cl)cc2)CCN(Cc2cn[nH]c2-c2ccc(F)cc2)CC1	nt	45.2*	2.7	-13.1	?	43.1*	nt	nt	BaF3 tox 2=18.3;JAK2V617F conf=34.5*;IEC-6 cytotox cf=26.0*
Cc1cc2[nH]c3c(c[n+](C)c4ccccc34)c2cc1C	83.4*	33.4*	4.4	58.3	101.2*	65.2*	nt	nt	BaF3 tox 2=14.9;JAK2V617F conf=92.3*;IEC-6 cytotox cf=55.1*
O=c1onc(-c2ccccc2Cl)n1-c1ccccc1Cl	nt	nt	nt	nt	-39.3	nt	nt	nt
COc1cc(/C=C/[N+](=O)[O-])ccc1OCc1cccc(C(=O)O)c1	57.9*	0.9	7.7	71.3*	96.8*	-7.1	67.5*	-5.7
O=C(O)c1ccc(CSc2nnnn2-c2ccc(F)cc2)cc1	nt	nt	nt	-22.9	10.9	-1.7	nt	nt
CCN(CC)c1ccc(-c2nn3c(-c4n[nH]c5c4CCC5)nnc3s2)cc1	96.0*	74.5*	77.5*	72.6*	72.3*	85.4*	76.5*	62.0*	IEC-6 cytotox cf=50.3*
CCc1ccn2cc(-c3cc(-c4ccccc4)no3)nc2c1	nt	4.1	-4.2	83.8*	94.4*	19.1	82.2*	-2.2
CC1CCN(Cc2c(C(=O)N/N=C/c3cc(Cl)ccc3O)nnn2-c2nonc2N)CC1	nt	nt	nt	68.6*	62.1*	50.5*	86.0*	42.4*	IEC-6 cytotox cf=49.1*
c1cc2c(cc1C1=NNC(=NC3CC3)SC1)OCCO2	51.0*	9.1	11.7	79.3*	111.0*	4.0	102.1*	30.3*
O=C(N/N=C/c1ccc([N+](=O)[O-])o1)c1cc(-c2ccc(-c3ccccc3)cc2)nc2ccccc12	89.8*	64.4*	61.5*	32.1	76.1*	35.8*	nt	nt	IEC-6 cytotox cf=51.6*
O=C1c2cccc3cc([N+](=O)[O-])cc(c23)C(=O)N1CCN1CCCC1	nt	99.0*	104.0*	61.2	97.8*	99.8*	45.1	97.7*
CCC(C)NC(=O)C1c2ccccc2C(=O)N1Cc1ccc(F)cc1 (centres undefined)	nt	nt	nt	-26.1	-4.4	0.0	nt	nt
CCOC(=O)N1CCN(S(=O)(=O)c2c(C)nc3scc(C)n3c2=O)CC1	nt	nt	nt	0.0	6.8	6.6	nt	nt
CCOC(=O)c1[nH]c(C)c(C(=O)Nc2ccccc2F)c1C	62.4*	68.3*	61.9*	4.6	-54.1	47.2*	nt	nt	IEC-6 cytotox cf=46.1*
COc1ccccc1NC(=O)C(C/C=C(\C)Cl)C(C)=O (centres undefined)	-11.9	-1.2	-0.9	-4.0	-73.3	3.4	nt	nt

Assay outcomes as filed in PubChem.
